# Assay results from PubChem BioAssay (NCI).
# Where “and” joins values, the source holds several entries; their conditions need not be identical. Identical values can stand only once. The panel holds about 83,000 compounds, 20% with a hit somewhere; the sample as a whole holds those more often.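 Cell lines were cultured in 96-well plates, exposed to a single compound concentration, and assessed for percent growth 48 hours later.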 Unmarked numbers belong to inactive results. Calls of active or inactive are those of the source. The calls were made as follows: active = growth percent below 10; inactive = the rest.
# Legend:
# Test in all cases: NCI-60 one-dose screen, 48 h (100 = growth as untreated, 0 = no growth, -100 = all killed)
# [1] = test system: DU-145 prostate; conditions: 10 µM unless noted
# [2] = test system: K-562 leukemia; conditions: 10 µM unless noted
# [3] = test system: MALME-3M melanoma; conditions: 10 µM unless noted
# [4] = test system: MDA-MB-231 breast; conditions: 10 µM unless noted
# [5] = test system: RXF 393 renal; conditions: 10 µM unless noted
# [6] = test system: SF-268 CNS; conditions: 10 µM unless noted
# [7] = test system: SF-295 CNS; conditions: 10 µM unless noted
# [8] = test system: SF-539 CNS; conditions: 10 µM unless noted
# [9] = test system: UACC-257 melanoma; conditions: 10 µM unless noted
# [10] = test system: M14 melanoma; conditions: 10 µM unless noted
# [11] = test system: HCT-15 colon; conditions: 10 µM unless noted
# [12] = test system: HT29 colon; conditions: 10 µM unless noted
# [13] = test system: SNB-75 CNS; conditions: 10 µM unless noted
# [14] = test system: SNB-19 CNS; conditions: 10 µM unless noted
# [15] = test system: U251 CNS; conditions: 10 µM unless noted
# [16] = test system: PC-3 prostate; conditions: 10 µM unless noted
# [17] = test system: SK-MEL-5 melanoma; conditions: 10 µM unless noted
# [18] = test system: UACC-62 melanoma
# [19] = test system: LOX IMVI melanoma; conditions: 10 µM
# [20] = test system: SK-MEL-28 melanoma; conditions: 10 µM unless noted
structure (smiles),measurement,setting,value
Nc1nc(-c2ccccc2)nc(N)c1N=O,growth,[1],88.8%
same,growth,[2],31.7%
same,growth,[3],91.3%
same,growth,[4],93.8%
same,growth,[5],63.9%
same,growth,[6],77.2%
same,growth,[7],108%
same,growth,[8],77.5%
same,growth,[9],54.4%
same,growth,[10],67.3%
same,growth,[11],53.6%
same,growth,[12],14.5%
same,growth,[13],44.8%
same,growth,[14],88.7%
same,growth,[15],52.4%
same,growth,[16],79.9%
same,growth,[17],100%
same,growth,[18]; 10 µM unless noted,71.8%
same,growth,[19],66.7%
same,growth,[20],75.3%
CC(C)=CCCC(C)C1=C(O)C(=O)C(C)=CC1=O (stereo not drawn),growth,[1],99.6%
same,growth,[2],-45.3% (active)
same,growth,[3],69.3%
same,growth,[4],40.5%
same,growth,[5],58.5%
same,growth,[6],93.7%
same,growth,[7],120%
same,growth,[8],96.3%
same,growth,[9],120%
same,growth,[10],107%
same,growth,[11],1.72% (active)
same,growth,[12],83.6%
same,growth,[13],113%
same,growth,[14],98.7%
same,growth,[15],81.3%
same,growth,[16],90.8%
same,growth,[17],88.7%
same,growth,[18]; 10 µM,103%
same,growth,[18]; 100 µM,-98.4% (active) and -93.3% (active)
same,growth,[19],59.1%
CCCCCCCCCCCCCCCCCC1=NCCCN1CCO,growth,[1],108%
same,growth,[2],100%
same,growth,[3],97.4%
same,growth,[4],87.8%
same,growth,[5],124%
same,growth,[6],98.9%
same,growth,[7],96%
same,growth,[8],103%
same,growth,[9],96.1%
same,growth,[10],99.7%
same,growth,[11],94%
same,growth,[12],101%
same,growth,[13],105%
same,growth,[14],101%
same,growth,[15],98.2%
same,growth,[16],95.9%
same,growth,[17],103%
same,growth,[18]; 10 µM unless noted,111%
same,growth,[19],96.4%
same,growth,[20],108%
[Cl-].[Rh+3].c1ccc(-c2ccnc3c2ccc2c(-c4ccccc4)ccnc23)cc1.c1ccc(-c2ccnc3c2ccc2c(-c4ccccc4)ccnc23)cc1.c1ccc(-c2ccnc3c2ccc2c(-c4ccccc4)ccnc23)cc1,growth,[1],126%
same,growth,[2],34.7%
same,growth,[3],94.3%
same,growth,[4],93.6%
same,growth,[5],22.1%
same,growth,[6],95%
same,growth,[7],69.5%
same,growth,[8],-5.79% (active)
same,growth,[9],63.6%
same,growth,[10],45.7%
same,growth,[11],106%
same,growth,[12],99%
same,growth,[13],102%
same,growth,[14],57.5%
same,growth,[15],30.8%
same,growth,[16],75.5%
same,growth,[17],-38.1% (active)
same,growth,[18]; 10 µM unless noted,97.7%
same,growth,[19],88.7%
COc1c(C)c2c(c(O)c1C/C=C(\C)CCC(=O)O)C(=O)OC2,growth,[1],50.8%
same,growth,[2],20.2%
same,growth,[3],38.8%
same,growth,[4],57%
same,growth,[5],50.7%
same,growth,[6],34.8%
same,growth,[7],16.8%
same,growth,[8],40.7%
same,growth,[9],13.2%
same,growth,[10],20.4%
same,growth,[11],20.7%
same,growth,[12],13.3%
same,growth,[13],48.1%
same,growth,[14],42.3%
same,growth,[15],18.3%
same,growth,[16],40.3%
same,growth,[17],23.6%
same,growth,[18]; 10 µM unless noted,41.7%
same,growth,[19],12.1%
same,growth,[20],31.3%
C/C=C/c1cc2c(c(=O)o1)C(=O)[C@@H](O)[C@H](C)O2,growth,[1],27.6%
same,growth,[2],-4.98% (active)
same,growth,[3],19.7%
same,growth,[4],90.1%
same,growth,[5],52.7%
same,growth,[6],88.4%
same,growth,[7],96.1%
same,growth,[8],87.7%
same,growth,[9],86.7%
same,growth,[10],-3.06% (active)
same,growth,[11],-25.4% (active)
same,growth,[12],13%
same,growth,[13],-23.4% (active)
same,growth,[14],94.9%
same,growth,[15],40.4%
same,growth,[16],11.3%
same,growth,[17],95.2%
same,growth,[18]; 10 µM unless noted,80.5%
same,growth,[19],25.2%
CC(C)c1ccc(C(=O)OC2CCCC2)cc1,growth,[1],106%
same,growth,[2],120%
same,growth,[3],101%
same,growth,[4],103%
same,growth,[5],118%
same,growth,[6],95.1%
same,growth,[7],106%
same,growth,[8],108%
same,growth,[9],125%
same,growth,[10],93.9%
same,growth,[11],95.3%
same,growth,[12],113%
same,growth,[13],90.4%
same,growth,[14],102%
same,growth,[15],109%
same,growth,[16],89.9%
same,growth,[17],98.7%
same,growth,[18]; 10 µM unless noted,97.7%
same,growth,[19],95%
same,growth,[20],108%
N#CC(=C1SCS1)[N+](=O)[O-],growth,[1],2.38% (active)
same,growth,[2],28.4%
same,growth,[3],21.4%
same,growth,[4],16%
same,growth,[5],12.2%
same,growth,[6],34.9%
same,growth,[7],35.9%
same,growth,[8],11.5%
same,growth,[9],35.3%
same,growth,[10],-1.46% (active)
same,growth,[11],12.3%
same,growth,[12],1.29% (active)
same,growth,[13],40.5%
same,growth,[14],41.2%
same,growth,[15],14.4%
same,growth,[16],28.8%
same,growth,[17],5.48% (active)
same,growth,[18]; 10 µM unless noted,38.1%
same,growth,[19],17%
same,growth,[20],37.8%
